High-throughput results as filed in PubChem.
CYP2C19 activ – cytochrome P450 2C19 (human) activation; P33261; recombinant CYP2C19, luciferin-H EGE luminescence; stronger effect = higher value; 0 = fully inhibited enzyme, 1 = untreated enzyme; activation factor at 5 µM; 96,000 tested, under 10 active; AID 1025;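 active means activation factor of at least 2 at 5 µM in the primary screen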
CYP2C19 inh – blocks human cytochrome P450 2C19 | P33261 | CYP2C19 Supersomes, luciferin-H EGE luminescence, 30 min | inhibition, % at 5 µM | 96,000 tested, 21% active | AID 778;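 active means CYP2C19 inhibition above a set limit at 5 µM in the primary screen, cut at about 50% in these data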
sEH act – activators of human soluble epoxide hydrolase; P34913; 91,000 tested, 0.04% active; activation, % at 2 µM; purified human sEH enzymatic activity, activator screen; in the data active means activation above about 37%
Target sequence (P34913 whole entry, looked up): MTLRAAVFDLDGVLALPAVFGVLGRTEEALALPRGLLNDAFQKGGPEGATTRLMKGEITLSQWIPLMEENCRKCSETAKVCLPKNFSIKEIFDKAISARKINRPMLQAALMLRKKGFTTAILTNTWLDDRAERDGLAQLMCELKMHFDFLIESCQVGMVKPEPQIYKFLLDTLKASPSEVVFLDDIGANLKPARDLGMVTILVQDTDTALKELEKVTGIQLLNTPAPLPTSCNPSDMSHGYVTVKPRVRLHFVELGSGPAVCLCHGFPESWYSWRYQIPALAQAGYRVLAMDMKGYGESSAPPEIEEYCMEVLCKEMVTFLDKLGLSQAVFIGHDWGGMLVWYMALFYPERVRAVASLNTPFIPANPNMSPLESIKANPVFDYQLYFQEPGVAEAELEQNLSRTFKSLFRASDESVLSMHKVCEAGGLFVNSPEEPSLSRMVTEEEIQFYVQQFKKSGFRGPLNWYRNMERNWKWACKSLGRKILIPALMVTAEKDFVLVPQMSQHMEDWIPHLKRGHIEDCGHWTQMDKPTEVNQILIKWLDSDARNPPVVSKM
CYP2C9 inhib – inhibitors of human CYP2C9; P11712; CYP2C9 Supersomes, luciferin-H conversion, luminescence; inhibition, % at 5 µM; 96,000 tested, 20% active;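 active means blocking of liver enzyme CYP2C9 beyond about 50% at 5 µM, limit read from the data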
sEH inhibitor – soluble epoxide hydrolase (human) inhibition; P34913; recombinant human sEH enzymatic activity assay; inhibition, % at 2 µM; 91,000 tested, 0.34% active; in the data active means inhibition above about 80%
CYP2C9 activ – CYP2C9 (human) activation; P11712; activation factor at 5 µM; 96,000 tested, 1.4% active; recombinant CYP2C9, luciferin-H conversion, luminescence; stronger effect = higher value; factor 1 = untreated enzyme, 0 = blocked;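 active means activation factor of 2 or more for CYP2C9 at a 5 µM dose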
A number is an active result; . = inactive; / = no result given. A selection: hits, their analogues and other compounds. The true share with any hit is near 27%.

SMILES	CYP2C19 activ	CYP2C19 inh	sEH act	CYP2C9 inhib	sEH inhibitor	CYP2C9 activ
Cc1ccc(S(=O)(=O)N2CCCC(C(=O)NCCC3=CCCCC3)C2)cc1 (stereo not drawn)	.	.	.	.	82.2	.
COCCNC(=O)CCCCCn1c(=S)[nH]c2ccccc2c1=O	.	.	.	.	.	.
CCCOc1ccc(/C(O)=C2\C(=O)C(=O)N(CCCOC)C23C(=O)N(C)c2ccccc23)cc1 (stereo not drawn)	.	.	/	.	/	.
COC(=O)C1(CO)NC(c2cccs2)C2C(=O)N(c3ccccc3)C(=O)C21 (stereo not drawn)	.	.	.	.	.	.
O=C1N=C2SCCN2/C1=C\c1ccccc1Cl	.	.	.	.	.	.
CCn1c(CC(=O)Nc2cccc(OC)c2)nnc1SCC(=O)N1CCN(c2ccccc2)CC1	.	.	.	59	.	.
COc1ccc(C(=O)N2CC=C(c3ccccc3)CC2)cc1S(=O)(=O)N1CCOCC1	.	86	.	81	.	.
O=C(CCSc1nnc(-c2ccncc2)o1)Nc1ccc(Cl)cc1	.	96	/	84	/	.
O=S(=O)(c1ccc(-c2csc(=Nc3ccccc3)n2CCCN2CCOCC2)cc1)N1CCOCC1	.	55.8	.	.	.	.
CCn1cc(S(=O)(=O)CC(=O)NC2CCCCC2)c2ccccc21	.	.	/	.	/	.
O=C(Nc1ccccc1N1CCCC1)c1cc2ccccc2o1	.	.	.	.	.	.
COc1ccc(NCc2ccc3c(c2)OCO3)cc1Cl	.	98	.	86	.	.
O=C(CCn1nnc(-c2cccs2)n1)NCc1ccccc1Cl	.	.	.	64.7	.	.
N#Cc1c2n(c(=S)n(-c3ccccn3)c1=O)CCCCC2	.	.	.	.	.	.
Cc1noc(/C=C/N(C)C)c1S(=O)(=O)N1CCC(C(=O)O)CC1	.	.	/	.	/	.
CCOC(=O)Nc1cccc(OCC(=O)Nc2ccccc2OC)c1	/	/	.	/	.	/
COc1ccc(C(=O)N2CCCCC2)cc1S(=O)(=O)Nc1cccc(C(=O)O)c1	/	/	.	/	.	/
O=C(NCC1CCCO1)C1CCN(S(=O)(=O)c2cccc3nonc23)CC1 (stereo not drawn)	.	.	.	.	.	.
COCCn1nnnc1C(c1ccc(Cl)cc1)N1CCSCC1 (stereo not drawn)	.	79	.	.	.	.
CCc1nnc(NC(=O)C2CCCN2C(=O)Nc2ccccc2OC)s1 (stereo not drawn)	.	.	.	.	.	.
CCC(=O)Nc1ccc(Oc2ccc3c(c2)C(=O)N(c2ccc(O)cc2)C3=O)cc1	.	77	.	.	.	.
COc1cc(/C=C(/C(=O)c2cccs2)c2nc3ccccc3[nH]2)cc(OC)c1O	.	51	.	86	.	.
CCC(=O)N1c2ccc(S(=O)(=O)CCC(=O)NCCC3=CCCCC3)cc2CC1C (stereo not drawn)	.	.	/	61	/	.
Fc1ccc(Cn2c(-c3cscn3)nc3ccccc32)c(Cl)c1	.	.	.	.	.	.
CSc1nncn1/N=C/c1ccccc1F	.	.	.	58	.	.
SMILES	CYP2C19 activ	CYP2C19 inh	sEH act	CYP2C9 inhib	sEH inhibitor	CYP2C9 activ
COC(=O)c1ccccc1NC(=O)CN1CCC(n2nnc3cc(C(F)(F)F)ccc32)CC1	.	70	.	82	.	.
COc1ccccc1CN(C(=O)Cc1cccs1)C(C(=O)NC1CCCC1)c1ccncc1 (stereo not drawn)	.	77	.	.	.	.
CC(Oc1ccccc1)C(=O)NCc1cccnc1 (stereo not drawn)	.	.	.	.	.	.
O=S(=O)(NCc1ccccc1)c1cnc[nH]1	.	62	.	95	.	.
CC(N)C12CC3CC(C1)CC(C(C)N)(C3)C2 (stereo not drawn)	.	.	.	.	.	.
Cc1cc(Cl)c(OCCCn2cncn2)c(Br)c1	.	94.4	.	.	.	.
Cc1ccc2c(c1)N(C(=O)CSc1nncn1C)C(C)(C)c1ssc(=S)c1-2	.	66.9	.	.	.	.
O=C(Nc1ccc2c(c1)C(=O)N(CC1CCCO1)C2=O)c1ccc(Cl)c(Cl)c1 (stereo not drawn)	.	.	.	.	.	.
Cc1cccc(-n2c(O)c(C=Nc3c(C)n(C)n(-c4ccccc4)c3=O)c3ccccc3c2=O)n1	.	.	.	.	.	.
Cc1ccc(C)c(S(=O)(=O)NCc2ccc(C(=O)NCc3ccccn3)cc2)c1	.	89	.	89	.	.
Cn1nc(-c2ccccc2)c(C(O)c2ccc(Cl)cc2)c1Cl (stereo not drawn)	.	95	/	88	/	.
CCOC(=O)c1nnn(CC(=O)Nc2cccc(Cl)c2C)c1C(=O)OCC	.	94	.	67	.	.
COCCCNC(=O)/C=C/c1ccc(Cl)cc1	.	.	.	.	.	.
CSc1nc2cc(S(=O)(=O)N3CCOCC3)ccc2s1	.	99.4	.	62.7	.	.
COc1ccccc1N1CCN(S(=O)(=O)c2ccc(Cl)s2)CC1	.	97.1	.	96.3	.	.
CCOC(=O)C1CCCN(Cc2nc(N)nc(Nc3ccc(Cl)cc3)n2)C1 (stereo not drawn)	.	63	.	67	.	.
O=C(Nc1nc(-c2ccncc2)cs1)c1ccc(S(=O)(=O)N2CCOCC2)cc1	.	.	.	.	.	.
CCOC(=O)N1CCN(c2nc(-c3ccco3)cc(C(F)(F)F)n2)CC1	.	.	/	75	/	.
O=C(NCCc1ccccc1)C1CCCN(C(=O)NC2CCCCC2)C1 (stereo not drawn)	.	.	.	.	.	.
COCc1cc(C)nc(SCC(=O)c2ccc(O)c(O)c2)c1C#N	.	.	.	.	.	.
COc1cc(OC)nc(Oc2ccccc2C(=O)Oc2ccc(F)cc2Cl)n1	.	.	.	.	.	.
COc1cccc(OCc2nnc(SCC(=O)OCc3ccccc3)o2)c1	.	76	.	62	.	.
O=C(CCN1C(=O)C2C3C=CC(C3)C2C1=O)NC1CCCc2ccccc21 (stereo not drawn)	.	.	.	.	.	.
COCCN1C(=O)C(=O)/C(=C(/O)c2cccc(S(=O)(=O)N(C)C)c2)C12C(=O)N(C)c1ccccc12 (stereo not drawn)	.	.	.	84	.	.
Cc1nc(N2CCOCC2)c2cc(-c3ccccc3)sc2n1	.	.	/	.	/	.
SMILES	CYP2C19 activ	CYP2C19 inh	sEH act	CYP2C9 inhib	sEH inhibitor	CYP2C9 activ
Cc1ccc(Nc2nc(N)nc(CN3CCN(c4ccccc4)CC3)n2)cc1Cl	.	.	.	60	.	.
CC1(C)CC(=O)N(CC(=O)NCc2ccccc2)c2ccccc2S1(=O)=O	.	69	.	.	.	.
Cc1ccc(Nc2nc(N)nc(CSc3nccn3C)n2)cc1	.	.	.	.	.	.
Cc1ccc(SC(c2ccc(C)cc2)C(Cn2cncn2)C(=O)c2ccccc2)cc1 (stereo not drawn)	.	.	.	.	.	.
Cc1ccc(/C=N/NC(=O)c2cc(C)oc2C)o1	.	.	.	.	.	.
O=[N+]([O-])c1cc(S(=O)(=O)C(F)(F)F)ccc1Sc1nc2ccccc2[nH]1	.	90	.	76	.	.
COc1ccc(Oc2c(Cl)cnn(-c3ccc(C)cc3)c2=O)cc1	.	.	.	.	.	.
CCC(Oc1ccccc1)C(=O)Nc1nnc(C(F)(F)F)s1 (stereo not drawn)	.	.	.	96.7	.	.
CCc1c(C)c2ccc(OCC(=O)OC)cc2oc1=O	.	58.8	.	.	.	.
Cc1ccc(-n2c(SCc3cc(=O)n4ccsc4n3)nnc2-c2cccnc2)c(C)c1	.	.	.	.	.	.
O=c1c2ccccc2ncn1CCCOc1ccccc1[N+](=O)[O-]	.	52	.	.	.	.
